Results: the supplement of paper PMC8728848
About 410 targets per protein were measured; listed, in parts, are those with the strongest signals and a random draw of the rest.

Legend:
Assay in all cases: glycan array binding signal (z-score within array); higher = stronger binding
Conditions in all cases: glycan notation: IUPAC condensed, linker removed
[1] = biological target: 3dGal(b1-3)[Fuc(a1-4)]Glc
How it was run: (§1)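 The binding signal is a Z-score computed within each array and averaged over linkers. Arrays of the same protein sequence at different concentrations or buffers were also averaged together. Data originate from 3228 arrays in the Consortium for Functional Glycomics database, kept only where the protein sequence was available.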

[2] = biological target: Ara(a1-5)Ara(a1-5)Ara(a1-5)Ara(a1-5)Ara(a1-5)Ara(a1-5)Ara
How it was run: as §1

[3] = biological target: Fuc(a1-6)GlcNAc
How it was run: as §1

[4] = biological target: Gal(b1-3)GalNAc(b1-4)[Neu5Ac(a2-3)]Gal(b1-4)Glc
How it was run: as §1

[5] = biological target: Gal(b1-3)GlcNAc
How it was run: as §1

[6] = biological target: Gal(b1-3)GlcNAc(b1-3)[Fuc(a1-3)[Gal(b1-4)]GlcNAc(b1-6)]Gal(b1-4)]GlcNAc(b1-6)[Gal(b1-4)]GlcNAc(b1-3)]Gal(b1-4)Glc
How it was run: as §1

[7] = biological target: Gal3S(b1-4)GlcNAc
How it was run: as §1

[8] = biological target: Glc(a1-2)Glc(a1-2)Glc
How it was run: as §1

[9] = biological target: Glc(a1-4)Glc(a1-6)Glc
How it was run: as §1

[10] = biological target: Glc(a1-6)Glc(a1-6)Glc
How it was run: as §1

[11] = biological target: Glc(b1-3)Glc(b1-3)Glc(b1-3)Glc(b1-3)Glc(b1-3)Glc(b1-3)Glc(b1-3)Glc(b1-3)Glc(b1-3)Glc(b1-3)Glc
How it was run: as §1

[12] = biological target: Glc(b1-3)Glc(b1-3)Glc(b1-3)Glc(b1-3)Glc(b1-3)Glc(b1-3)Glc(b1-3)Glc(b1-3)Glc(b1-3)Glc(b1-3)Glc(b1-3)Glc
How it was run: as §1

[13] = biological target: Glc(b1-3)Glc(b1-3)Glc(b1-3)Glc(b1-3)Glc(b1-3)Glc(b1-3)Glc(b1-3)Glc(b1-3)Glc(b1-3)Glc(b1-3)Glc(b1-3)Glc(b1-3)Glc
How it was run: as §1

[14] = biological target: Glc(b1-3)Glc(b1-4)Glc
How it was run: as §1

[15] = biological target: Glc(b1-3)Glc(b1-4)Glc(b1-4)Glc
How it was run: as §1

[16] = biological target: Glc(b1-4)Glc(b1-4)Glc(b1-4)Glc(b1-4)Glc(b1-4)Glc(b1-4)Glc(b1-4)Glc(b1-4)Glc(b1-4)Glc(b1-4)Glc
How it was run: as §1

[17] = biological target: GlcA(b1-3)Gal
How it was run: as §1

[18] = biological target: GlcA3S(b1-3)Gal(b1-4)GlcNAc(b1-3)Gal(b1-4)Glc
How it was run: as §1

[19] = biological target: GlcNAc(b1-3)Gal(b1-4)Glc
How it was run: as §1

[20] = biological target: Man(a1-2)Man(a1-2)Man(a1-3)[Man(a1-2)Man(a1-6)[Man(a1-3)]Man(a1-6)]Man(b1-4)GlcNAc(b1-4)GlcNAc
How it was run: as §1

[21] = biological target: Man(b1-4)Man(b1-4)Man(b1-4)Man(b1-4)Man
How it was run: as §1

[22] = biological target: Neu(a2-3)Gal(b1-4)[Fuc(a1-3)]GlcNAc(b1-3)Gal(b1-4)Glc
How it was run: as §1

[23] = biological target: Neu5Ac(a2-3)Gal(b1-3)GalNAc(b1-4)[Neu5Ac(a2-3)]Gal(b1-4)Glc
How it was run: as §1

[24] = biological target: Neu5Ac(a2-3)Gal(b1-3)GlcNAc(b1-3)Gal(b1-4)Glc
How it was run: as §1

[25] = biological target: Neu5Ac(a2-3)Gal(b1-3)[Neu5Ac(a2-6)]GalNAc
How it was run: as §1

[26] = biological target: Neu5Ac(a2-3)Gal(b1-4)GlcNAc6S(b1-3)Gal6S(b1-3)GlcNAc6S
How it was run: as §1

[27] = biological target: Neu5Ac(a2-3)Gal(b1-4)[Fuc(a1-3)]GlcNAc(b1-3)Gal
How it was run: as §1

[28] = biological target: Neu5Ac(a2-6)Gal(b1-4)GlcNAc(b1-2)Man(a1-3)[Neu5Ac(a2-6)Gal(b1-4)GlcNAc(b1-2)Man(a1-6)]Man(b1-4)GlcNAc(b1-4)GlcNAc
How it was run: as §1

[29] = biological target: Neu5Ac(a2-6)Gal(b1-4)GlcNAc(b1-3)[Neu5Ac(a2-6)Gal(b1-4)GlcNAc(b1-6)]Gal(b1-4)Glc
How it was run: as §1

[30] = biological target: Ara(a1-5)Ara(a1-5)Ara(a1-5)Ara(a1-5)Ara(a1-5)Ara
How it was run: as §1

[31] = biological target: Fuc(a1-2)Gal(b1-3)GlcNAc(b1-3)Gal(b1-4)Glc
How it was run: as §1

[32] = biological target: Gal(b1-3)GlcNAc(b1-3)[Gal(b1-4)GlcNAc(b1-6)]Gal(b1-4)Glc
How it was run: as §1

[33] = biological target: Gal(b1-4)GlcNAc(b1-3)[Gal(b1-4)GlcNAc(b1-6)]Gal(b1-4)GlcNAc(b1-3)[Gal(b1-4)GlcNAc(b1-6)]Gal(b1-4)GlcNAc(b1-3)[Gal(b1-4)GlcNAc(b1-6)]Gal(b1-4)GlcNAc(b1-3)[Gal(b1-4)GlcNAc(b1-6)]Gal(b1-4)GlcNAc(b1-3)Gal(b1-4)Glc
How it was run: as §1

[34] = biological target: Gal3S(b1-3)[Fuc(a1-4)]GlcNAc(b1-3)Gal(b1-4)Glc
How it was run: as §1

[35] = biological target: Gal3S(b1-4)GlcNAc(b1-3)Gal
How it was run: as §1

[36] = biological target: Glc(a1-2)Glc(a1-3)Glc(a1-3)Man(a1-2)Man(a1-2)Man(a1-3)[Man(a1-3)[Man(a1-6)]Man(a1-6)]Man(b1-4)GlcNAc
How it was run: as §1

[37] = biological target: Glc(a1-3)Glc
How it was run: as §1

[38] = biological target: Glc(a1-3)Glc(a1-3)Man(a1-2)Man(a1-2)Man(a1-3)[Man(a1-3)[Man(a1-6)]Man(a1-6)]Man(b1-4)GlcNAc
How it was run: as §1

[39] = biological target: Glc(a1-3)Man(a1-2)Man(a1-2)Man(a1-3)[Man(a1-2)Man(a1-3)[Man(a1-2)Man(a1-6)]Man(a1-6)]Man(b1-4)GlcNAc(b1-4)GlcNAc
How it was run: as §1

[40] = biological target: Glc(a1-6)Glc
How it was run: as §1

[41] = biological target: Glc(a1-6)Glc(a1-6)Glc(a1-6)Glc
How it was run: as §1

[42] = biological target: Glc(a1-6)Glc(a1-6)Glc(a1-6)Glc(a1-6)Glc
How it was run: as §1

[43] = biological target: Glc(a1-6)Glc(a1-6)Glc(a1-6)Glc(a1-6)Glc(a1-6)Glc
How it was run: as §1

[44] = biological target: Glc(b1-4)Glc(b1-4)Glc(b1-4)Glc(b1-4)Glc(b1-4)Glc
How it was run: as §1

[45] = biological target: GlcA3S(b1-3)Gal
How it was run: as §1

[46] = biological target: GlcNAc(b1-3)[GlcNAc(b1-6)]Gal(b1-4)GlcNAc(b1-3)[GlcNAc(b1-6)]Gal(b1-4)GlcNAc(b1-3)Gal(b1-4)Glc
How it was run: as §1

[47] = biological target: HexA(a1-3)GalNAc6S(b1-4)GlcA(b1-3)GalNAc6S
How it was run: as §1

[48] = biological target: Man(a1-2)Man
How it was run: as §1

[49] = biological target: Man(a1-3)[Man(a1-6)]Man(b1-4)GlcNAc(b1-4)GlcNAc
How it was run: as §1

[50] = biological target: Man(b1-4)GlcNAc
How it was run: as §1

[51] = biological target: Man6P(a1-3)Man(a1-3)Man(a1-3)Man(a1-2)Man
How it was run: as §1

[52] = biological target: Neu5Ac(a2-3)Gal(b1-3)[Fuc(a1-4)]GlcNAc
How it was run: as §1

[53] = biological target: Neu5Ac(a2-3)Gal(b1-3)[Fuc(a1-4)]GlcNAc(b1-3)Gal(b1-4)Glc
How it was run: as §1

[54] = biological target: Neu5Ac(a2-8)Neu5Ac
How it was run: as §1

[55] = biological target: Neu5Ac9Ac(a2-6)Gal(b1-4)GlcNAc
How it was run: as §1

B1: Dectin-1 (Mus musculus), Q6QLQ4 (protein)
chain: GHNSGRNPEEKDNFLSRNKENHKPTESSLDEKVAPSKASQTTGGFSQPCLPNWIMHGKSCYLFSFSGNSWYGSKRHCSQLGAHLLKIDNSKEFEFIESQTSSHRINAFWIGLSRNQSEGPWFWEDGSAFFPNSFQVRNTAPQESLLHNCVWIHGSEVYNQICNTSSYSICEKEL
- glycan array binding signal (z-score) [1]: 0.092
- glycan array binding signal (z-score) [2]: -0.064
- glycan array binding signal (z-score) [3]: -0.091
- glycan array binding signal (z-score) [4]: -0.091
- glycan array binding signal (z-score) [5]: -0.088
- glycan array binding signal (z-score) [6]: 0.102
- glycan array binding signal (z-score) [7]: -0.071
- glycan array binding signal (z-score) [8]: -0.135
- glycan array binding signal (z-score) [9]: 0.413
- glycan array binding signal (z-score) [10]: -0.113
- glycan array binding signal (z-score) [11]: 1.33
- glycan array binding signal (z-score) [12]: 5.34
- glycan array binding signal (z-score) [13]: 13.4
- glycan array binding signal (z-score) [14]: -0.135
- glycan array binding signal (z-score) [15]: -0.135
- glycan array binding signal (z-score) [16]: 0.216
- glycan array binding signal (z-score) [17]: -0.06
- glycan array binding signal (z-score) [18]: -0.078
- glycan array binding signal (z-score) [19]: -0.029
- glycan array binding signal (z-score) [20]: -0.004
- glycan array binding signal (z-score) [21]: -0.113
- glycan array binding signal (z-score) [22]: -0.091
- glycan array binding signal (z-score) [23]: -0.039
- glycan array binding signal (z-score) [24]: -0.091
- glycan array binding signal (z-score) [25]: -0.069
- glycan array binding signal (z-score) [26]: -0.054
- glycan array binding signal (z-score) [27]: -0.091
- glycan array binding signal (z-score) [28]: -0.091
- glycan array binding signal (z-score) [29]: -0.091

B2: Malectin (Xenopus laevis), Q6INX3 (protein)
chain: SGLADKVIWAVNAGGESHVDVHGIHYRKDPLEGRVGRASDYGMKLPILRSNPEDQVLYQTERYNEDSFGYDIPIKEEGEYVLVLKFAEVYFAQSQQKVFDVRVNGHTVVKDLDIFDRVGHSTAHDEIIPISIKKGKLSVQGEVSTFTGKLSVEFVKGYYDNPKVCALFIMKGTADDVPMLQPHPGLE
- glycan array binding signal (z-score) [30]: -0.069
- glycan array binding signal (z-score) [31]: -0.068
- glycan array binding signal (z-score) [32]: -0.075
- glycan array binding signal (z-score) [33]: -0.066
- glycan array binding signal (z-score) [34]: -0.076
- glycan array binding signal (z-score) [35]: -0.076
- glycan array binding signal (z-score) [36]: 0.052
- glycan array binding signal (z-score) [37]: 0.041
- glycan array binding signal (z-score) [38]: 8.46
- glycan array binding signal (z-score) [39]: -0.171
- glycan array binding signal (z-score) [40]: -0.214
- glycan array binding signal (z-score) [41]: 0.133
- glycan array binding signal (z-score) [42]: 0.876
- glycan array binding signal (z-score) [43]: 1.32
- glycan array binding signal (z-score) [44]: -0.198
- glycan array binding signal (z-score) [45]: -0.074
- glycan array binding signal (z-score) [46]: -0.076
- glycan array binding signal (z-score) [47]: -0.074
- glycan array binding signal (z-score) [48]: -0.076
- glycan array binding signal (z-score) [49]: -0.072
- glycan array binding signal (z-score) [50]: -0.075
- glycan array binding signal (z-score) [51]: -0.075
- glycan array binding signal (z-score) [23]: -0.076
- glycan array binding signal (z-score) [52]: -0.076
- glycan array binding signal (z-score) [53]: -0.076
- glycan array binding signal (z-score) [54]: -0.073
- glycan array binding signal (z-score) [55]: -0.073
